# Assay results: PubChem BioAssay (NCI)
# The panel holds about 83,000 compounds, 20% with a hit somewhere; the sample as a whole holds those more often.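 Assay: single dose, 48 h. Readout: percent growth (0 = no net growth; negative = cell death). Active: <10.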 Values without a mark were called inactive. Calls of active or inactive are those of the source.
# Key:
# Assay in all cases: NCI-60 one-dose screen, 48 h (100 = growth as untreated, 0 = no growth, -100 = all killed)
# DU-145 prostate = conditions: 10 µM unless noted
# K-562 leukemia = conditions: 10 µM unless noted
# MALME-3M melanoma = conditions: 10 µM unless noted
# MDA-MB-231 breast = conditions: 10 µM unless noted
# SF-268 CNS = conditions: 10 µM unless noted
# SF-295 CNS = conditions: 10 µM unless noted
# SF-539 CNS = conditions: 10 µM unless noted
# UACC-257 melanoma = conditions: 10 µM
# M14 melanoma = conditions: 10 µM unless noted
# HCT-15 colon = conditions: 10 µM unless noted
# HT29 colon = conditions: 10 µM unless noted
# SNB-75 CNS = conditions: 10 µM unless noted
# SNB-19 CNS = conditions: 10 µM unless noted
# U251 CNS = conditions: 10 µM unless noted
# SK-MEL-5 melanoma = conditions: 10 µM unless noted
# UACC-62 melanoma = conditions: 10 µM unless noted
# LOX IMVI melanoma = conditions: 10 µM unless noted
# SK-MEL-28 melanoma = conditions: 10 µM unless noted
# RXF 393 renal = conditions: 10 µM unless noted
# PC-3 prostate = conditions: 10 µM unless noted
SMILES,growth (DU-145 prostate),growth (K-562 leukemia),growth (MALME-3M melanoma),growth (MDA-MB-231 breast),growth (SF-268 CNS),growth (SF-295 CNS),growth (SF-539 CNS),growth (UACC-257 melanoma),growth (M14 melanoma),growth (HCT-15 colon),growth (HT29 colon),growth (SNB-75 CNS),growth (SNB-19 CNS),growth (U251 CNS),growth (SK-MEL-5 melanoma),growth (UACC-62 melanoma),growth (LOX IMVI melanoma),growth (SK-MEL-28 melanoma),growth (RXF 393 renal),growth (PC-3 prostate)
Cc1cccc(NC(c2cc3cccc4ccc5cccc2c5c43)c2nnnn2C(C)(C)C)c1C (stereo not drawn),104%,96.6%,92.9%,78.6%,91.1%,87.2%,86.5%,94%,94.4%,88.7%,82.1%,93.7%,91.1%,95.3%,97.4%,62.3%,80.2%,102%,–,–
CS(=O)(=O)c1ccc2c(c1)c1c(n2S(=O)(=O)c2ccc(Cl)cc2)CCCC1,22.9%,–,54.5%,29.8%,63.3%,21%,2.97% (active),60.6%,26.3%,24%,5.37% (active),-1.4% (active),30.1%,25.6%,26.7%,15.5%,36.5%,64.2%,-0.699% (active),30.7%
CS(=O)(=O)c1nccc(-c2c(-c3ccc(F)c(OCCc4ccccc4)c3)nc3sccn23)n1,-87.9% (active),–,119%,89.4%,98.7%,97.2%,93%,-16.4% (active),83.2%,83.1%,91.3%,108%,81.7%,105%,98%,83.9%,75.2%,57.3%,99.1%,41.7%
Clc1ccccc1/C=C/c1nn2c(-c3ccncc3)nnc2s1,103%,–,100%,101%,98.7%,98%,98.3%,121%,85.7%,96.4%,111%,105%,99.6%,106%,99.3%,94.3%,98.1%,103%,109%,97.2%
CS(=O)c1nccc(-c2c(-c3ccc(F)c(OCc4ccc(F)cc4)c3)nc3sccn23)n1 (stereo not drawn),-9.49% (active),–,92.3%,67.8%,100%,97.8%,88.4%,-24.6% (active),81.6%,59.4%,27.9%,94.4%,68.7%,96%,100%,85.6%,78.6%,41.1%,87.6%,-10.7% (active)
Cc1ccc(-c2nnc3sc(C4=Cc5ccccc5OC=C4)nn23)cc1,114%,104%,97.6%,94.1%,105%,98.9%,95.3%,88.4%,99.8%,92.9%,101%,79.1%,92.1%,96.6%,92.2%,91.6%,116%,97.1%,–,–
C=CCn1c(SCC(=O)Nc2cccc(C(=O)/C=C/c3cc(OC)c(OC)c(OC)c3)c2)nc2ccccc2c1=O,13.7%,–,71%,29.5%,70.3%,83.5%,21.1%,80.9%,63%,11.6%,-23.4% (active),33.9%,53.8%,9.44% (active),82.5%,48.8%,10%,83.8%,17.1%,51.6%
CS(=O)(=O)c1nccc(-c2c(-c3ccc(F)c(OCc4ccc(F)cc4)c3)nc3sccn23)n1,-96.4% (active),–,111%,79.9%,96.1%,96.9%,90.1%,-56.9% (active),81.3%,70%,85.5%,106%,75.4%,100%,96.7%,81.1%,19.9%,61.6%,84.2%,-17.3% (active)
C=C1C(=O)O[C@@H]2C[C@@H](C)[C@H](OC)CC(=O)[C@](C)(OC(C)=O)C[C@H](OC(=O)/C(C)=C\C)[C@@H]12,78.3%,–,40.2%,36.7%,93.1%,91.6%,71.4%,77.1%,88.8%,58.9%,59.5%,78.7%,99.1%,91.5%,–,–,84.4%,–,58.7%,83.6%
CS(=O)(=O)c1nccc(-c2c(-c3ccc(F)c(OCCc4ccc(F)cc4)c3)nc3sccn23)n1,-91.6% (active),–,91.7%,1.19% (active),82.8%,89%,76.3%,-81.4% (active),83.9%,-0.659% (active),7.43% (active),67.8%,0.358% (active),71.4%,92.1%,57.9%,51.5%,-71.5% (active),77.7%,-62.2% (active)
CCOC(=O)c1c(Nc2ccccc2)nn2c(-c3ccc(OC)c(OC)c3)ccnc12,74.2%,19.8%,76.2%,34.9%,68.1%,49%,60.2%,95.2%,53.6%,18.4%,62.3%,68.7%,80.1%,60.6%,32.4%,77.1%,37.6%,65.8%,–,39.1%
Nc1nc(N)c2c(n1)NC(c1ccccc1)CC(c1ccc(Nc3nc(NCCO)nc(Nc4ccc(Cl)cc4)n3)cc1)=N2 (stereo not drawn),41.6%,-40.7% (active),-89.6% (active),73.3%,76.5%,46.9%,71.1%,113%,81%,-58% (active),-87.6% (active),112%,-77.1% (active),11.9%,55.6%,96.7%,-86.1% (active),109%,–,15.1%
COc1ccccc1N1CCN(C2=NN=C(c3cccc(Cl)c3)c3ccccc3C2)CC1,2.18% (active),3.9% (active),44.9%,-3.39% (active),22.6%,19.3%,-11.6% (active),56.3%,6.83% (active),15.8%,-3.52% (active),19.7%,41.2%,20.7%,-6.03% (active),–,24.8%,60.7%,–,23.5%
C/C(Cc1ccc(Cl)cc1)=C(/c1ccccc1)c1ccc(OCCN)cc1,106%,–,88.5%,98.7%,94.2%,99.7%,99.7%,106%,95.7%,101%,102%,98.2%,92.9%,100%,99.1%,91.7%,98%,96%,102%,99%
COc1ccc(-c2cc(-c3cccc4ccccc34)n3c(n2)nc2ccccc23)cc1OC,15.7%,32.8%,16.9%,66.7%,35.3%,2.25% (active),31.1%,60.8%,36%,27.4%,21.5%,40.7%,16.7%,20.4%,17.9%,20%,30.9%,51.5%,–,30.8%
CS(=O)(=O)c1ccc2c(c1)c1c(n2C(=O)c2ccc(Cl)cc2)CCCC1,36%,–,43.7%,39.9%,62.1%,22.5%,1.96% (active),56.8%,28.8%,25.7%,5.05% (active),5.66% (active),34.9%,19.9%,25.5%,23.8%,40.5%,60.9%,-12.1% (active),22.7%
